An excerpt weighted towards active compounds, which were near 19% of everything screened.
KB-V1 cytotox = KB-V1 MDR subline cytotoxicity | KB-V1 MDR cells viability, CellTiter-Glo, 72 h | Potency, µM (series often up to 46.1 µM), hits mostly cytotoxic | 400,000 compounds, 3.4% hits | AID 1347076; note: nearly all actives have a fitted effect of over 60% in size
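In this primary screen, KB-V1 cells overexpressing P-gp are incubated with library compounds (lowest to highest concentration) for 72 h at 37 degrees C before a luminescent ATP viability read.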
TDP1 cell CPT = DT40-hTDP1 cell growth loss with CPT. AID 686979. chicken DT40 Tdp1-/-;hTDP1 cells + 20 nM CPT, ATP luminescence, 48 h. 420,000 compounds, 12% hits. Potency, µM (titrated, usually from 46.2 µM), without a hit: at the highest dose activity change, negative = growth inhibition, most hits filed as inhibitors; note: nearly all actives have a fitted effect of over 55% in size
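Cell growth measured by CellTiter-Glo luminescence after a minimum 48 h, 37 C compound exposure with 20 nM CPT in Tdp1-knockout DT40 cells stably expressing hTDP1, seeded 400/well; qHTS titration format.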
KB-3-1 tox = kills parental KB-3-1 adenocarcinoma cells; KB-3-1 viability, CellTiter-Glo ATP luminescence, 72 h; Potency, µM (titrated, usually from 46.1 µM), most hits filed as cytotoxic; 400,000 compounds, 1.4% hits; AID 1347075; note: nearly all actives have a fitted effect of over 60% in size
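72 h, 37 °C compound treatment of KB-3-1 parental cells; CellTiter-Glo added, 10 min, luminescence read. Data corrected against DMSO-only plates and normalized before curve fitting.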
HT1080 IDH1KD tx = HT-1080 IDH1 knockdown cell toxicity (counter line). 360,000 compounds, 2% hits. AID 686971. Potency, µM (highest dose often 46.1 µM), without a hit: at the highest dose activity, negative = toxicity, usual class: cytotoxic. HT-1080 IDH1 knockdown viability, ATP luminescence, 48 h;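 note: 0% = DMSO wells and -100% = cell-free medium wells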
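Assay cells: HT-1080 with IDH1 knockdown, 750 per well, RPMI/5% FBS. Exposure: 48 h at 37 °C following 2 h pre-incubation. Read: CellTiter-Glo luminescence; fitted concentration-response, curve class assigned.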
TDP1 cell noCPT = qHTS for Inhibitors of human tyrosyl-DNA phosphodiesterase 1 (TDP1): qHTS in cells in absence of CPT; 420,000 compounds, 15% hits; AID 686978, 2013; Potency, µM (series often up to 46.2 µM), for the others: at the top dose activity change, negative = growth inhibition, actives largely listed as inhibitors; DT40 Tdp1-/- hTDP1 cells, no CPT, ATP luminescence, 48 h; note: nearly all actives have a fitted effect of over 55% in size
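Readout: luminescence from CellTiter-Glo after 30 min in the dark at RT. Cells: DT40 Tdp1-/- with stable hTDP1, 400/well. Exposure: compounds alone, ≥48 hr, 37 °C.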
HT1080NT lethal = kills 2HG-producing HT-1080-NT fibrosarcoma cells. 360,000 compounds, 1.6% hits. AID 686970. HT-1080-NT fibrosarcoma viability, CellTiter-Glo ATP luminescence, 48 h. Potency, µM (top dose mostly 46.1 µM), without a hit: at the top dose activity, negative = less viability, actives largely listed as cytotoxic;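 note: NT is the 2HG producing partner of a matched IDH1 knockdown line; 0% = DMSO-treated cells and -100% = media-only wells without cells; nearly all actives have a fitted effect of over 55% in size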
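750 cells/well, RPMI + 5% FBS; 2 h settle, compound pin-transfer, 48 h at 37 degrees C. CellTiter-Glo 10 min RT, luminescence. Normalized to DMSO and media-only wells.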
Active calls of the source: *; i = inactive; ? = inconclusive; nt = no result given; [ ] = another dose, or the depositor's remark. Calls come from the whole dose curve; as a rule, active = well fitted curve in the direction sought with a large enough effect; inconclusive = small, poorly fitted or top-dose-only effect, or another doubt; inactive = no such curve, though single readings can be large; an effect the other way counts as inactive or inconclusive. Unless noted, % is set by controls: 0 for no effect and ±100 for the full control effect; potency is the fitted concentration of half-maximal effect.

SMILES	KB-V1 cytotox	TDP1 cell CPT	KB-3-1 tox	HT1080 IDH1KD tx	TDP1 cell noCPT	HT1080NT lethal
COc1ccc(-c2csc3nc(C)nc(N4CCN(C(C)=O)CC4)c23)cc1OC	i	-25%	i	-2%	?	-20%
COc1cc(C(=O)NC(=S)Nc2ccc([N+](=O)[O-])cc2)cc(OC)c1OC	i	2%	i	-9%	3%	-5%
CN(C(=O)c1ccc(NC(=O)Cc2cccc(NC(=O)C3CCCN(C(=O)C4CC4)C3)c2)cc1)C1CCCC1 (stereo unspecified)	i	?	i	8%	-29%	6%
CCCCCCc1cc2cc(C(=O)NC)c(=N)oc2cc1O	i	?	i	23%	21µM*	4%
Cc1ccc2c(c1)c1c(c(=O)n(-c3ccccc3C)c(=O)n1CC(=O)NCCC1=CCCCC1)n2C	i	?	i	nt	?	nt
Cc1ccc(N=Nc2ccc(O)c(/C=N\NC(=O)c3ccc(N)cc3)c2)cc1C	i	10µM*	i	1.6µM*	13µM*	4µM*
CN(c1ccccc1)S(=O)(=O)c1ccc(C(=O)NCCc2ccc(F)cc2)cc1	i	-8%	i	-6%	-23%	-11%
COc1ccccc1NS(=O)(=O)c1cc(N/C(=N/S(=O)(=O)c2ccccc2)c2ccc(F)cc2)ccc1Cl	i	nt	?	-13%	21µM*	-10%
O=C(c1ccc(Cl)c(S(=O)(=O)N2CCCC2)c1)N1CCN(c2ncccn2)CC1	?	7%	i	-10%	?	-8%
CN(O)/C=C1\C(=O)Nc2ccccc21	?	-9%	i	-12%	-31%	-6%
COc1ccc(CCn2c(C3CCCCC3)nc3c(c(=O)c4ccccc4n3C)c2=O)cc1OC	?	?	i	-2%	?	0%
Cc1cc2nnc(SCC(=O)Nc3cc(S(=O)(=O)N4CCOCC4)ccc3Cl)n2c2ccccc12	?	?	i	-2%	16µM*	7%
CC(NC(=O)c1cn(C)c2ccc(S(=O)(=O)N3CCCC3)cc2c1=O)c1ccccc1 (stereo unspecified)	i	?	i	-1%	-11%	2%
CCc1ccccc1NC(=O)C(C)n1c(=O)cc(C)c2c(C)nn(-c3ccccc3)c21 (stereo unspecified)	i	0%	i	nt	-1%	nt
O=c1cc(-c2ccc(O)c(O)c2)oc2ccc3ccccc3c12	18µM*	?	i	-17%	15µM*	-2%
O=C1C2C3C=CC(C3)C2C(=O)N1c1ccc(Cc2ccncc2)cc1 (stereo unspecified)	i	?	i	?	13µM*	-6%
CC(C)OCCCNC(=O)c1c(N)n(/N=C/c2cccs2)c2nc3ccccc3nc12	?	?	i	5%	?	17%
CC(C)Oc1ccc(C(=O)OC(C)C(=O)Nc2nc(-c3cccc([N+](=O)[O-])c3)cs2)cc1 (stereo unspecified)	i	16µM*	i	-2%	26µM*	-4%
CCC1CN(C(=O)N2CCC(C(=O)NCCc3ccc(OC)cc3OC)CC2)c2cc(C)ccc2O1 (stereo unspecified)	nt	21µM*	nt	nt	16µM*	nt
O=C(O)CCn1c(=O)c2cccn2c2cccnc21	nt	-7%	nt	nt	0%	nt
COc1cccc(C(=O)N2CCN(Cc3nc(-c4ccoc4)oc3C)CC2)c1	i	-12%	i	8%	-3%	0%
CN(CC(=O)Nc1cccc(S(=O)(=O)N2CCCC2)c1)CC(=O)Nc1ccc(F)c(F)c1F	21µM*	?	i	2%	?	-13%
CC(C)[C@H](NS(=O)(=O)c1ccccc1)C(=O)OCC(=O)Nc1cccc(S(N)(=O)=O)c1	i	-17%	i	25%	-13%	0%
CSCCC(NC(=O)c1ccccc1Cl)C(=O)NCC(c1ccco1)N1CCCCC1 (stereo unspecified)	i	1%	i	-10%	-2%	-7%
COc1ccc(NC(=O)CCS(=O)(=O)c2ccccc2Cl)cc1S(=O)(=O)Nc1ccc(Cl)cc1	?	?	i	?	16µM*	?
SMILES	KB-V1 cytotox	TDP1 cell CPT	KB-3-1 tox	HT1080 IDH1KD tx	TDP1 cell noCPT	HT1080NT lethal
N#Cc1nc(-c2ccc(COc3ccccc3)o2)oc1N1CCCCC1	i	?	i	nt	23µM*	nt
CCOC(=O)C1CCN(c2cc3c(cc2NC(=O)c2ccccc2OCC)n(C)c(=O)n3C)CC1	i	21µM*	i	8%	5.8µM*	6%
Cc1ccc(CN2CCc3c(OCc4ccc(F)cc4)cccc3C2=O)cc1	5.8µM*	?	?	-18%	?	-21%
O=C(CSc1nnc(-c2ccc(Cl)cc2)o1)N1CCc2ccccc21	i	5%	i	nt	0%	nt
Cc1cccn2c(=O)c(C(=O)NC3CC(C)CC(C)(C)C3)c(O)nc12 (stereo unspecified)	23µM*	7.3µM*	?	4%	7.3µM*	1%
O=C(Nc1nc2ccccc2[nH]1)C1CC1	10µM*	?	?	?	?	?
CCc1nc(N)c(C#N)c(-c2ccccc2OC)c1C	?	13µM*	i	-4%[9.24 µM]	1%	4%
CCOC(=O)c1ccc(CN(Cc2ccccc2)S(=O)(=O)c2ccc(C)cc2)cc1	i	29µM*	i	nt	16µM*	nt
Cn1c(=O)c(C(=O)Nc2ccccc2S(N)(=O)=O)c(O)c2ccccc21	?	?	i	-25%	?	-19%
Cc1ccc(S(=O)(=O)c2nc(-c3cccs3)oc2SCc2ccc(F)cc2)cc1	i	16µM*	i	nt	10µM*	nt
COc1ccc(-c2cc(C(F)(F)F)nc(S(=O)(=O)CCCC(=O)Nc3cccnc3Cl)n2)cc1OC	i	2.3µM*	i	10µM*	3.7µM*	?

Bioassay records: PubChem BioAssay, National Center for Advancing Translational Sciences (NCATS)
